Laboratory results taken from PubChem BioAssay (NCI).
This is part of a sample that, as a whole, favours compounds with a hit. Of some 79,000 tested, about 15% had one in any assay. Rule as the data show it: active = growth inhibition above about 70%; inactive = the rest.

Key:
[1] = NCI Yeast Anticancer Drug Screen. Data for the rad50 strain (AID 155);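 also: 0% = growth of vehicle-only cultures of the same strain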; settings: S. cerevisiae rad50 strain growth inhibition; at 50.0 µM; hits give high values
Summary of the method: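 Vehicle-treated cultures provide the reference for the growth inhibition reported for compound-exposed, repair-deficient yeast.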

[2] = NCI Yeast Anticancer Drug Screen. Data for the mec2-1 strain (AID 157); settings: S. cerevisiae mec2-1 strain, at 50.0 µM, hits give high values
Summary of the method: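 mec2-1 yeast strain, carrying an alteration in DNA damage repair or cell cycle control, was exposed to compounds; growth inhibition was measured relative to vehicle-treated controls.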

[3] = NCI Yeast Anticancer Drug Screen. Data for the sgs1 mgt1 strain (AID 161);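 also: 0% = growth of cultures given vehicle only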; settings: S. cerevisiae sgs1 mgt1 strain, at 50.0 µM, hits give high values
Summary of the method: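 Yeast cells carrying a defined DNA-repair defect were exposed to test compounds. Growth inhibition was measured relative to vehicle-treated controls.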

[4] = NCI Yeast Anticancer Drug Screen. Data for the cln2 rad14 strain (AID 165);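 also: 0% = growth equal to vehicle treated cultures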; settings: S. cerevisiae cln2 rad14 strain, at 50.0 µM, hits give high values
Summary of the method: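 Yeast carrying cln2 and rad14 alterations (cell cycle control and DNA damage repair) were exposed to compounds. Growth inhibition was measured against vehicle-treated controls.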

[5] = NCI Yeast Anticancer Drug Screen. Data for the bub3 strain (AID 167); settings: S. cerevisiae bub3 mutant strain, at 50.0 µM, hits give high values
Summary of the method: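 Mutant yeast screening strain plus compound; vehicle-treated cultures serve as the 0% inhibition reference.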

[6] = NCI Yeast Anticancer Drug Screen. Data for the mlh1 rad18 strain (AID 175); settings: S. cerevisiae mlh1 rad18 strain growth inhibition; at 50.0 µM; hits give high values
Summary of the method: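 Growth inhibition of the yeast strain was measured after compound exposure and expressed relative to vehicle-treated controls. The strain carries defined defects in DNA damage repair.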

Measured: growth inhibition

CC(C)CCC[C@@H](C)[C@H]1CC[C@H]2[C@@H]3CC[C@H]4C[C@@H](CCC=C(c5cc(Cl)c(O)c(C(=O)O)c5)c5cc(Cl)c(O)c(C(=O)O)c5)CC[C@]4(C)[C@H]3CC[C@]12C
inactive: [1] 15.3% | [2] 8.35% | [3] 11.4% | [4] -4.2% | [5] 24.5% | [6] -1.75%

O=C(CCl)Nc1ccc(O)c2ccccc12
inactive: [1] 14.8% | [2] 4.65% | [3] 7.45% | [4] 9.95% | [5] 5.85% | [6] 36.8%

N#CC1CCCC(c2ccccc2)(C2CCCCC2)C1=O (stereo not given)
inactive: [1] 7.4% | [2] 13.1% | [3] 10.2% | [4] 26.4% | [5] 2.85% | [6] -0.9%

O=C1CSCN1N1CSCC1=O
inactive: [1] -5.85% | [2] 3.1% | [3] 7.85% | [4] -4.35% | [5] 8.95% | [6] 18.8%

Cc1ccc(S(=O)(=O)CN2C(=O)C(c3ccccc3)(c3ccccc3)C23OC(c2ccc(Cl)cc2)=CC3=O)cc1 (stereo not given)
inactive: [1] -2.35% | [2] -7.7% | [3] -5.7% | [4] -20.1% | [5] -35.7% | [6] -21.9%

CC1CN(Cc2ccccc2)C(=O)C1=O (stereo not given)
inactive: [1] -20.4% | [2] 17.1% | [3] -21.3% | [4] -12.7% | [5] -9.8% | [6] -11.9%

COC(=O)OCC1OC(OC(C)=O)C2OC(=O)OC12 (stereo not given)
inactive: [1] 8.55% | [2] -16.9% | [3] -16.7% | [4] 5.45% | [5] 2.35% | [6] -3.15%

COC(=O)c1ccc(SCCC(C)=O)cc1
inactive: [1] -8% | [2] 5.3% | [3] -12.1% | [4] 9.9% | [5] 25.9% | [6] 0.7%

CCOC(=O)Cc1cc(Cl)c2ccc(Cl)cc2n1
inactive: [1] 32.1% | [2] -2% | [3] 23.2% | [4] 11.6% | [5] 36.4% | [6] 40.4%

CC(C)(C)OC(=O)CC(c1ccccc1)c1ccccc1
inactive: [1] -11.5% | [2] -9.4% | [3] -8.7% | [4] -41.5% | [5] 49.1% | [6] -21.9%

O=P1(C(c2ccccc2)c2ccccc2)OC2CC(Cl)CC(C2)O1 (stereo not given)
inactive: [1] 4.9% | [2] -1.85% | [3] -6.9% | [4] -46.8% | [5] 0.25% | [6] -11.9%

Cc1ccc(NC(=O)NCCCCCCNC(=O)Nc2ccc(C)cc2)cc1
inactive: [1] -7.05% | [2] -13% | [3] -7.95% | [4] -9.05% | [5] -14.4% | [6] -17.9%

O=[N+]([O-])C(=C(N1CCOCC1)N1CCOCC1)/C(Cl)=C(\Cl)Br
inactive: [1] -19.2% | [2] -1.1% | [3] -0.6% | [4] -14.1% | [5] 4.5% | [6] 2.55%

C[N+]1(CC(O)C[N+]2(C)CCCCCC2)CCCCCC1
inactive: [1] 11.3% | [2] 14.1% | [3] -7.65% | [4] -6.2% | [5] -2.9% | [6] 32.8%

O=C1CCCC(=S)N1
inactive: [1] 3.1% | [2] 4.2% | [3] 9.35% | [4] 16.8% | [5] 14.3% | [6] 6.1%

COC(=O)CCC1CCC(CC2CCC(CCC(=O)OC)CC2)CC1 (stereo not given)
inactive: [1] -20.1% | [2] -6.95% | [3] -6.65% | [4] -26% | [5] -9.7% | [6] -4.25%

CC(=O)C1C(=O)C(=O)N(c2ccc([N+](=O)[O-])cc2Cl)C1=O (stereo not given)
inactive: [1] -45.9% | [2] -35.8% | [3] 2.95% | [4] 2.95% | [5] -3.55% | [6] -33.2%

CN(C)CCNC(=O)c1cccc(C(=O)Nc2ccccc2)c1[N+](=O)[O-]
inactive: [1] 13.7% | [2] -12.6% | [3] -7.7% | [4] 20.4% | [5] -9.95% | [6] -41.6%

COc1c2occc2c(OC)c2c(=O)c(S(=O)(=O)NC(=O)Nc3ccc(Cl)cc3)coc12
inactive: [1] 5.7% | [2] -11.8% | [3] 3.65% | [4] -55.8% | [5] -20.3% | [6] 2.4%

CS(=O)(=O)N(CCC#N)c1ccc(C=O)cc1
inactive: [1] 20.4% | [2] -24.7% | [3] -7.4% | [4] -8.1% | [5] -12.2% | [6] 7%
